Screen size: about 5,500 compounds; about 2,000 (36%) were called active. Inconclusive results (about 18%) are left out. Rule as the data show it: active = normalized growth mostly below about 0.91 (no sharp cut-off); inconclusive = no clear call, values can overlap the other calls; inactive = mostly above about 0.92. The list shows a part of the results.
Assay: chemical genetic growth profiling, strain panel (AID 1159580);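 also: tested at 20 µM; growth read once vehicle control cultures reached saturation at 30 °C; 1 = growth at the plate median or of vehicle wells; lower values mean less growth of the strain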
Conditions: S. cerevisiae deletion strains, growth OD

Measured: normalized growth

CCOC(=O)Nc1nc2ccccc2[nH]1
inactive: locus YAL021C, strain ccr4, stronger effect = lower value 0.936 | locus YAL026C, strain drs2, stronger effect = lower value 0.977 | locus YAL030W, strain snc1, stronger effect = lower value 0.96 | locus YBL061C, strain skt5, stronger effect = lower value 0.982 | locus YBR009C, strain hhf1, stronger effect = lower value 0.967 | locus YBR023C, strain chs3, stronger effect = lower value 0.995 | locus YBR171W, strain sec66, stronger effect = lower value 0.965 | locus YBR231C, strain swc5, stronger effect = lower value 0.988 | locus YBR279W, strain paf1, stronger effect = lower value 0.991 | locus YCL011C, strain gbp2, stronger effect = lower value 0.979 | locus YCL016C, strain dcc1, stronger effect = lower value 0.995 | locus YCL061C, strain MRC1, stronger effect = lower value 0.992 | locus YCL069W, strain vba3, stronger effect = lower value 0.992 | locus YCR088W, strain abp1, stronger effect = lower value 0.99 | locus YDL005C, strain med2, stronger effect = lower value 0.994 | locus YDL040C, strain nat1, stronger effect = lower value 0.994 | locus YDR001C, strain nth1, stronger effect = lower value 0.97 | locus YDR069C, strain doa4, stronger effect = lower value 0.902 | locus YDR137W, strain rgp1, stronger effect = lower value 0.865 | locus YDR159W, strain sac3, stronger effect = lower value 0.979 | locus YDR195W, strain ref2 1.13 | locus YDR297W, strain sur2, stronger effect = lower value 0.964 | locus YDR334W, strain swr1, stronger effect = lower value 0.947 | locus YDR335W, strain msn5, stronger effect = lower value 0.989 | locus YDR392W, strain spt3, stronger effect = lower value 0.972 | locus YEL003W, strain gim4, stronger effect = lower value 0.972 | locus YEL037C, strain rad23, stronger effect = lower value 0.984 | locus YEL061C, strain CIN8 (second series), stronger effect = lower value 0.983 | locus YER015W, strain faa2, stronger effect = lower value 0.972 | locus YER016W, strain bim1, stronger effect = lower value 0.994 | locus YER111C, strain swi4, stronger effect = lower value 0.991 | locus YER155C, strain BEM2 (second series), stronger effect = lower value 0.977 | locus YFR010W, strain ubp6, stronger effect = lower value 0.937 | locus YGL167C, strain pmr1, stronger effect = lower value 0.984 | locus YGL173C, strain kem1, stronger effect = lower value 0.953 | locus YGL227W, strain vid30, stronger effect = lower value 0.986 | locus YGL240W, strain doc1, stronger effect = lower value 0.941 | locus YGL253W, strain hxk2, stronger effect = lower value 0.982 | locus YHR013C, strain ard1, stronger effect = lower value 0.956 | locus YHR027C, strain rpn1, stronger effect = lower value 0.962 | locus YHR030C, strain SLT2, stronger effect = lower value 0.969 | locus YHR079C, strain IRE1, stronger effect = lower value 0.976 | locus YHR142W, strain chs7, stronger effect = lower value 0.986 | locus YJL092W, strain hpr5, stronger effect = lower value 0.999 | locus YJL095W, strain BCK1 (second series), stronger effect = lower value 0.975 | locus YJL095W, strain BCK1, stronger effect = lower value 0.987 | locus YJL115W, strain asf1, stronger effect = lower value 0.961 | locus YJL129C, strain trk1, stronger effect = lower value 1.03 | locus YJL154C, strain vps35, stronger effect = lower value 0.982 | locus YJL164C, strain tpk1, stronger effect = lower value 0.986 | locus YJL166W, strain qcr8, stronger effect = lower value 0.977 | locus YJL187C, strain SWE1, stronger effect = lower value 0.988 | locus YJR066W, strain TOR1, stronger effect = lower value 0.923 | locus YKL160W, strain elf1, stronger effect = lower value 0.985 | locus YKR026C, strain gcn3, stronger effect = lower value 0.996 | locus YKR091W, strain srl3, stronger effect = lower value 0.987 | locus YLL001W, strain dnm1, stronger effect = lower value 0.987 | locus YLL026W, stronger effect = lower value 0.974 | locus YLL041C, strain sdh2, stronger effect = lower value 0.978 | locus YLR027C, strain aat2, stronger effect = lower value 0.985 | locus YLR113W, strain HOG1, stronger effect = lower value 1.03 | locus YLR221C, strain rsa3, stronger effect = lower value 0.988 | locus YLR258W, strain gsy2, stronger effect = lower value 0.984 | locus YLR262C, strain YPT6 (second series), stronger effect = lower value 0.933 | locus YLR320W, strain mms22, stronger effect = lower value 0.966 | locus YLR342W, strain FKS1, stronger effect = lower value 0.988 | locus YLR357W, strain rsc2, stronger effect = lower value 0.92 | locus YLR370C, strain arc18, stronger effect = lower value 0.986 | locus YLR384C, strain iki3, stronger effect = lower value 0.978 | locus YML120C, strain ndi1, stronger effect = lower value 0.998 | locus YMR058W, strain fet3, stronger effect = lower value 0.968 | locus YMR125W, strain sto1, stronger effect = lower value 1 | locus YMR129W, stronger effect = lower value 0.981 | locus YMR205C, strain PFK2, stronger effect = lower value 0.904 | locus YMR231W, strain pep5, stronger effect = lower value 0.989 | locus YNL071W, strain lat1, stronger effect = lower value 0.985 | locus YNL183C, strain NPR1, stronger effect = lower value 0.942 | locus YNL209W, strain ssb2, stronger effect = lower value 0.971 | locus YNL248C, strain rpa49, stronger effect = lower value 0.998 | locus YNL322C, strain KRE1 (second series), stronger effect = lower value 0.983 | locus YNR049C, strain mso1, stronger effect = lower value 0.983 | locus YOR001W, strain rrp6, stronger effect = lower value 0.97 | locus YOR070C, strain gyp1, stronger effect = lower value 0.983 | locus YOR080W, strain dia2, stronger effect = lower value 0.971 | locus YOR083W, strain WHI5, stronger effect = lower value 0.974 | locus YOR106W, strain vam3, stronger effect = lower value 0.927 | locus YOR231W, strain MKK1, stronger effect = lower value 0.954 | locus YOR265W, strain rbl2, stronger effect = lower value 0.987 | locus YOR270C, strain vph1, stronger effect = lower value 0.868 | locus YOR290C, strain snf2, stronger effect = lower value 0.895 | locus YPL051W, strain arl3, stronger effect = lower value 0.987 | locus YPL078C, strain atp4, stronger effect = lower value 0.986 | locus YPL106C, strain sse1, stronger effect = lower value 0.956 | locus YPL240C, strain hsp82, stronger effect = lower value 0.991 | locus YPL256C, strain CLN2, stronger effect = lower value 0.987

Source: PubChem BioAssay AID1159580 (chemical genetic matrix, 2015)
